Laboratory results published in PubChem BioAssay AID2806 (Sanford-Burnham Center for Chemical Genomics, 2010).
Hit rate of the full screen: of about 330,000 compounds, about 660 (0.2%) were called active.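 Rule for the calls: active = inhibition of at least 40% at 10 µM in the primary screen; inactive = the rest.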 For the sample, actives were picked, then their nearest neighbours and some compounds at random.

Test system: intestinal alkaline phosphatase [Mus musculus]
Assay: mouse intestinal phosphatase enzyme inhibition – biochemical, luminescence, uHTS, primary screen (AID 2806);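 note: plate controls were DMSO with enzyme for no effect and no enzyme wells for full effect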
Conditions: purified mouse IAP, CDP-Star luminescence, 30 min; at 10 µM; stronger effect = higher value

inhibition, inactive:
CS(=O)(=O)N(CC(=O)NC1CCCC1)Cc1ccc(F)cc1 3.3%
CCCCCCCCCOC1OC(CO)C(O)C(O)C1NC(C)=O (stereo not given) 3.6%
O=C(COc1cccc2ccccc12)Nc1cc(S(=O)(=O)N2CCOCC2)ccc1N1CCOCC1 4%
Cc1nc(CC(=O)NNS(=O)(=O)c2ccc(F)c(Cl)c2)cs1 1.6%
CCCCS(=O)c1snnc1C (stereo not given) -4.4%
OCC[C@H]1C[C@@H](O)[C@H](O)[C@@]2(OCCc3ccccc32)O1 8.9%
CCOc1ccc2[nH]c(C(=O)N/N=C/c3cccc(OC)c3OC)cc2c1 10.1%
CCN(c1ccccc1)S(=O)(=O)c1cc2c(cc1C)n(C)c(=O)c(=O)n2C -8%
Cc1cc(C)c(S(=O)(=O)NCCCN2CCOCC2)cc1Br 6.6%
CCC(C)(C(=O)NC1CCCCC1)N(C)C(=O)c1ccc2c(c1)OCO2 (stereo not given) 2.8%
CN1C(=O)/C(=C/c2ccco2)SC1=Nc1cccc(C(=O)O)c1 9.6%
COc1ccc(OC)c(NC(=O)Cn2c(=O)oc3ccccc32)c1 -4.3%
C=CCSc1nc(N)cc(=O)[nH]1 4.4%
Clc1cccc(Cl)c1OCCOCCNCc1ccccc1 -0.1%
Cc1ccc2c(c1)NC(=O)[C@@]1(C)[C@@H](c3ccccc3)[C@H]3COc4ccc(Cl)cc4[C@@H]3N1C2=O -2.6%
O=C(COC(=O)Cn1[nH]c(=O)c2ccccc2c1=O)Nc1c(Cl)cccc1C(F)(F)F 4.1%
O=C(COc1ccccc1[N+](=O)[O-])N/N=C/c1ccc[nH]1 9.7%
COc1ccccc1-n1cn[nH]c1=S 1.9%
CCC(=O)Nc1c(S(=O)(=O)c2ccccc2)c2nc3ccccc3nc2n1Cc1ccccc1 2.7%
CN(C)c1ccc(N/C=C/C(=O)C(F)(F)F)cc1 7.4%
Cc1ccc(C)c(NC(=O)CSc2nc3c(oc4ccccc43)c(=O)n2-c2ccccc2)c1 2.2%
Cc1cc(-c2ccc(S(=O)(=O)N3CCc4ccccc4C3)s2)on1 4.5%
CC(C)S(=O)(=O)c1csc(NC(=O)Nc2ccc(Cl)cc2)c1Cl -190%
Cc1ccccc1OCC(=O)N(Cc1cccc(F)c1)C1CCS(=O)(=O)C1 (stereo not given) -3.3%
O=[N+]([O-])c1ccc(N2CCNCC2)cc1NCc1cccnc1 3%
CCOC(=O)/C(N=Nc1cc(C(=O)O)cc(C(=O)O)c1)=C(\O)CCl -0.2%
COCc1cc(C)nc(Nc2cc(C)ccc2C)c1C#N -3.2%
CSCCC(NC(=O)c1cc([N+](=O)[O-])cc([N+](=O)[O-])c1)c1nc2ccccc2[nH]1 (stereo not given) -2%
COc1cccc(C(=O)OCc2cc(=O)oc3c(C)c(C)ccc23)c1OC 8.2%
Cc1nnc(SCC(=O)Nc2ncc3c(n2)CC(C)(C)CC3=O)s1 8.5%
O=C(c1cc2ccccc2o1)N1CCN(S(=O)(=O)c2ccc(Cl)s2)CC1 -5.4%
O=C1CCCN1C(=O)COc1ccc([N+](=O)[O-])cc1 2.6%
Cc1nc2sccn2c(=O)c1S(=O)(=O)NCCc1ccccc1 -1.1%
CCN(CC)C(=O)CS(=O)CC(=O)Nc1cc(OCCOC)c(Cl)cc1Cl (stereo not given) -1.1%
CNC(=O)NCCN1CCCC1=O -13.9%
O=C1N[C@@H](Cc2ccccc2)C(=O)N2[C@H]1C[C@]1(Br)c3ccccc3N(S(=O)(=O)c3ccccc3)[C@H]21 5.7%
COc1ccccc1C1C(C(N)=O)=C(C)Nc2nc(CCCO)nn21 (stereo not given) -1.6%
O=C(Nc1nnc(CCOCCOCCc2nnc(NC(=O)c3ccco3)s2)s1)c1ccco1 0.5%
O=C(Nc1cccc2ccccc12)c1onc2c1CCCC2 3%
CCc1ccc(N(CC)c2ncnc3nc[nH]c23)cc1 7.5%
Cc1[nH]c2ccccc2c1-c1ccc(Cl)nn1 4.1%
Cc1ccc(S(=O)(=O)NCCSC(C)(C)C)cc1 -3.9%
CC(C)NC(=S)Nc1cccc2cnccc12 9.6%
COC(=O)c1ccc(S(=O)(=O)c2ccc(C(=O)OC)s2)s1 7.9%
CN(C(=O)C1CCN(c2ncnc3c2nc2n3CCCCC2)CC1)C1CCCCC1 -5%
Cc1cccc(N)c1SC1CCCCC1O (stereo not given) 2.7%
Cc1c(NC(=O)C(=O)N/N=C/c2cccs2)c(=O)n(-c2ccccc2)n1C 5.7%
Clc1ccc(CSc2nnc3c(n2)[nH]c2ccccc23)cc1 12.9%
Cc1cccc(OCC(O)Cn2c(N3CCCCC3)nc3c2c(=O)[nH]c(=O)n3C)c1 (stereo not given) -1.1%
CSCCC1NC2(C(=O)Nc3ccc(Cl)cc32)[C@@H]2C(=O)N(C3CCCC3)C(=O)[C@H]12 (stereo not given in full) 3.1%
Cc1ccc(S(=O)(=O)NCC(=O)NNC(=O)c2ccc(Br)cc2)cc1C 28.4%
CC1CCCCN1S(=O)(=O)CCNC(=O)c1ccccc1 (stereo not given) 8.6%
O=S(=O)(NCc1ccc2c(c1)OCO2)c1cccc2nsnc12 -5.4%
COc1ccc(/C=C2/SC(=O)N(CCCCCC(=O)Nc3ccccc3C(=O)O)C2=S)cc1 12.6%
COc1cc(/C=N\NC(=O)C2C(=O)NCC2c2ccccc2)cc(OC)c1O (stereo not given) 11.4%
Brc1cnc(N2CCCC2)nc1N1CCCCC1 1.2%

inhibition, active:
CCCC(=O)Nc1ccc(C(=O)N/N=C/c2ccc[nH]2)cc1 40.9%
Oc1cc(O)c2c(c1)OC(c1ccc(O)c(O)c1)C(O)C2 (stereo not given) 75.1%
COc1ccc(CNC(=O)C2CC(c3ccc(C(F)(F)F)cc3)=NO2)cc1 (stereo not given) 41.4%
O=C(CCCN1C(=O)/C(=C\c2ccco2)SC1=S)Nc1cccc2ccccc12 47.9%
